The text below walks through data of article PMC4336329 (PLoS ONE, 2015).

In all, about 310,000 compounds went through this assay and about 14,000 (4.5%) showed an effect of 50% or more. The effect is printed as a negative number. Only a selection was taken, and strong results are over-represented in it overall.
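Note: peak tail current of the secondary pulse compared with the same well before compound.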

The target of the experiment is human ether-à-go-go-related gene (hERG) potassium channel (human, UniProt Q12809). Briefly: primary screen, population patch clamp on CHO cells stably expressing hERG; higher = less effect of the substance.
Chain of human ether-à-go-go-related gene (hERG) potassium channel (Q12809 whole entry, looked up): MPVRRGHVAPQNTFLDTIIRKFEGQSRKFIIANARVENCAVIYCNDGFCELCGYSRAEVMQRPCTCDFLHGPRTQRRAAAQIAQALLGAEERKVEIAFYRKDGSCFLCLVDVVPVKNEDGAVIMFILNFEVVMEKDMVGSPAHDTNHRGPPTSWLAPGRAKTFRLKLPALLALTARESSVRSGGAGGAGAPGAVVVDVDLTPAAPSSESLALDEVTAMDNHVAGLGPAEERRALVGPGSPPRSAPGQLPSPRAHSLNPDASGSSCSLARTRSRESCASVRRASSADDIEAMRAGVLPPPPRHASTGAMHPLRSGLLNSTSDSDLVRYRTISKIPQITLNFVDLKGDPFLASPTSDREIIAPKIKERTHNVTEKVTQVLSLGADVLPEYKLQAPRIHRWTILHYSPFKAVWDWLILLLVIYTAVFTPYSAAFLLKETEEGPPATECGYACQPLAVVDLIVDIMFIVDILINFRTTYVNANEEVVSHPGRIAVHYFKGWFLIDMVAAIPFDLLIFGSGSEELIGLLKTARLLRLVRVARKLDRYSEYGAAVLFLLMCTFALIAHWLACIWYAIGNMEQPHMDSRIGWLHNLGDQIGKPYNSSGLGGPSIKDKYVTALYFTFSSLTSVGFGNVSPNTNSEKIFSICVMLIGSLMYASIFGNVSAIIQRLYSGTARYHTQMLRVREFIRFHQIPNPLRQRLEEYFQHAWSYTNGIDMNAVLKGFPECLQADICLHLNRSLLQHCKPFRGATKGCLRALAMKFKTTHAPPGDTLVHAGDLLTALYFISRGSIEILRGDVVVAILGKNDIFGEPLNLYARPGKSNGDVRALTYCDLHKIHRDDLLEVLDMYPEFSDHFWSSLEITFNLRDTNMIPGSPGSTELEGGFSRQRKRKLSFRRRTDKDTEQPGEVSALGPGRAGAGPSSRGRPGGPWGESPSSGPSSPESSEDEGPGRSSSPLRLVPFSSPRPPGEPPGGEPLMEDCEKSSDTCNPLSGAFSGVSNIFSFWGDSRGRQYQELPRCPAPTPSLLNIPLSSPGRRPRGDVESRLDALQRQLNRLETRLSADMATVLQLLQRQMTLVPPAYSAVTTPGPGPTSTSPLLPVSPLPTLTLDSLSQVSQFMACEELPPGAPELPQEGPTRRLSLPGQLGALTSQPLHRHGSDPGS
Consider `COc1ccccc1NC(=O)N(CCN1CCCC1)Cc1cc2cc(C)ccc2[nH]c1=O`, for which the “hERG current change (%, negative = inhibition) at 10uM” value is on record as -64.8%.
Consider `CNC(=S)N/N=C/C1=CCC2CC1C2(C)C` (stereo not drawn), for which the “hERG current change (%, negative = inhibition) at 10uM” value amounted to -3.84%.
For `COc1ccc(OCCCN2CCCC(C)C2)cc1` (stereo not drawn), the “hERG current change (%, negative = inhibition) at 10uM” value is -32%.
`COC(=O)COc1cccc2c(=O)n(CC(=O)NCc3ccc(F)cc3)ccc12`: the “hERG current change (%, negative = inhibition) at 10uM” value turned out to be 1.82%.
As to `CC(=O)Nc1c(-c2ccccc2)nc2ccc(Cl)cn12`, the “hERG current change (%, negative = inhibition) at 10uM” value was 5.29%.
As to `COc1ccc(C)cc1NC(=O)CSCc1ccccc1C`, the “hERG current change (%, negative = inhibition) at 10uM” value was determined as -4%.
`Cc1ccc(CNC(=O)CN(c2cccc([N+](=O)[O-])c2)S(=O)(=O)c2ccccc2)cc1`: the “hERG current change (%, negative = inhibition) at 10uM” value is recorded as -25%.
`COCCCNC(=O)c1c(N)n(Cc2ccco2)c2nc3ccccc3nc12`: the “hERG current change (%, negative = inhibition) at 10uM” value was -2.08%.
With `O=C(c1ccc(Cl)c(S(=O)(=O)N2CCCCC2)c1)N1CCN(c2ccccc2)CC1`, the “hERG current change (%, negative = inhibition) at 10uM” value is -26.5%.
For `C/C(=N\Nc1cc(N2CCOCC2)ncn1)c1cccc([N+](=O)[O-])c1`, the “hERG current change (%, negative = inhibition) at 10uM” value was 4.5%.
With `O=C(/C=C/c1cccc(Cl)c1)Nc1ccncc1`, the “hERG current change (%, negative = inhibition) at 10uM” value is -17.1%.
With `Cc1nc2c(C(=O)N3CCN(c4ccccn4)CC3)cnn2c(C)c1Cc1cccc(Cl)c1` the figure was -43.4%; with `Cc1ccc2[nH]cc(CCNS(=O)(=O)c3ccc(F)cc3)c2c1`, -4.39%.
With `CCCCCn1c(SCC(=O)OCC)nc2cc(C(=O)NCc3ccco3)ccc2c1=O`, the “hERG current change (%, negative = inhibition) at 10uM” value was 2.51%.
On to `COc1ccc(CCNC(=O)C2CCCN(Cc3nc(-c4cccc(Cl)c4)oc3C)C2)cc1OC` (stereo not drawn), for which the “hERG current change (%, negative = inhibition) at 10uM” value is given as -84.1%.
To `CCCNc1c(NS(=O)(=O)c2cccc(C#N)c2)c(=O)oc2ccccc12` belongs -58.7%; to `CCn1c(CNC(=O)COc2ccc(C(C)C)cc2)nnc1SCC(=O)Nc1cc(F)ccc1C`, -65.7%.
Regarding `CCN1CCCC1CNC(=O)C(=O)Nc1ccccc1` (stereo not drawn), the “hERG current change (%, negative = inhibition) at 10uM” value is on record as -9.35%.
In the case of `CC(C)CCn1c(=O)c2sccc2n2c(CCCC(=O)N3CCN(c4ccccn4)CC3)nnc12`, the “hERG current change (%, negative = inhibition) at 10uM” value is reported as -65%.
Take `O=C(CSc1ncnc2scc(-c3ccccc3)c12)Nc1ccc(C(=O)O)cc1`: the “hERG current change (%, negative = inhibition) at 10uM” value is reported as 8.17%.
Regarding `CCOC(=O)N1CCN(C(=O)CSc2nc(-c3cccc(C)c3)ns2)CC1`, the “hERG current change (%, negative = inhibition) at 10uM” value turned out to be -38.8%.
With `COc1cccc(CNC(=O)CCC2CCCN(C3CCOCC3)C2)c1` (stereo not drawn) the figure was -0.768%.
As for `O=C(N/N=C/c1cccc([N+](=O)[O-])c1O)C(O)(c1ccccc1)c1ccccc1`, the “hERG current change (%, negative = inhibition) at 10uM” value is listed as 8.16%.
Take `CCC(C)N(C)Cc1cccc(C2(O)CCN(S(=O)(=O)c3ccc(F)cc3)CC2)c1` (stereo not drawn): the “hERG current change (%, negative = inhibition) at 10uM” value is listed as -69.3%.
With `O=C(OC(C(=O)c1c[nH]c2ccccc12)c1ccccc1)c1cnccn1` (stereo not drawn), the “hERG current change (%, negative = inhibition) at 10uM” value was 1.77%.
With `COc1ccc(CN2CCC(=O)N([C@H](CO)c3ccccc3)CC2)cc1` the figure was 13.3%; with `Br.N=C1c2ccccc2CN1NC(=O)COc1ccc(Cl)cc1`, -50.4%.
In the case of `O=C(c1ccc(N2CCCC2=O)cc1)N1CCN(c2ccccc2Cl)CC1`, the “hERG current change (%, negative = inhibition) at 10uM” value amounted to -12.1%.
On to `COc1ccc(CCN2CC(C(=O)N(C)Cc3ccc(C)o3)CCC2=O)cc1` (stereo not drawn), for which the “hERG current change (%, negative = inhibition) at 10uM” value is -6.77%.
As to `Cc1nc(SCC(=O)c2ccc(F)cc2)c([N+](=O)[O-])[nH]1`, the “hERG current change (%, negative = inhibition) at 10uM” value is recorded as 27.3%.
For the compound `COc1cccc(CNC(=O)C2CCN(S(=O)(=O)c3ccc(-n4cnnn4)cc3)CC2)c1`, the “hERG current change (%, negative = inhibition) at 10uM” value is reported as -57.3%.
With `Cc1ccc(C(C)C)c(OCC(=O)OCC(=O)c2c(N)n(C)c(=O)n(C)c2=O)c1`, the “hERG current change (%, negative = inhibition) at 10uM” value amounted to 3.36%.
With `Cc1cc(-c2cc(C(=O)NC3CCCC3)on2)nc(NC2CCCC2)n1` the figure was 4.57%.
As for `Cc1cc(N2CCC(C(=O)NC3CC3)CC2)nc(-c2ccccc2)n1`, the “hERG current change (%, negative = inhibition) at 10uM” value came out at -46%.
For `COCCCN1CN(S(=O)(=O)c2ccc(Cl)cc2)c2nc3ccccc3nc21`, the “hERG current change (%, negative = inhibition) at 10uM” value is on record as -32.7%.
Regarding `CCCn1c(Cc2ccccc2)nnc1SCC(=O)N1CCOCC1`, the “hERG current change (%, negative = inhibition) at 10uM” value is given as 16.7%.
Turning to `CCN1CCCC1CNC(=O)Cn1cnc2sc(C)c(S(=O)(=O)N3CCC(C)CC3)c2c1=O` (stereo not drawn), the “hERG current change (%, negative = inhibition) at 10uM” value is -14.5%.
Consider `Cc1ccc(S(=O)(=O)Nc2cccc(C(=O)NCCN3CCOCC3)c2)cc1F`, for which the “hERG current change (%, negative = inhibition) at 10uM” value is -1.9%.
In the case of `COc1ccc(OC)c(-n2nnnc2SCC(=O)Nc2nc(C)c(C)s2)c1`, the “hERG current change (%, negative = inhibition) at 10uM” value is on record as -1.73%.
To `Cn1c(NCCCN2CCOCC2)nc2c1c(=O)n(Cc1ccc(Cl)c(Cl)c1)c(=O)n2C` belongs -46%; to `O=C(CCCCCn1c(=O)[nH]c2ccccc2c1=O)NCCCN1CCN(c2ccccc2F)CC1`, -79.2%; to `O=C1C=C(N2CCN(C(=O)c3ccccc3)CC2)C2(CCCCC2)O1`, -10.3%.
With `COc1cc2cc(CCCOC(=O)c3cccc(Br)c3)oc(=O)c2cc1OC`, the “hERG current change (%, negative = inhibition) at 10uM” value was found to be -2.2%.
With `O=C(NCc1ccon1)c1ccc(OC2CCN(CCc3ccccc3)CC2)cc1` the figure was -66.6%.
Turning to `CC1CCN(C(C)C(=O)Nc2ccccc2-c2ccccc2)CC1.O=C(O)C(=O)O` (stereo not drawn), the “hERG current change (%, negative = inhibition) at 10uM” value came out at -15.4%.
Regarding `CC1(C)CC(=O)C2=C(C1)Oc1ncn(CCCO)c(=N)c1C2c1ccccc1` (stereo not drawn), the “hERG current change (%, negative = inhibition) at 10uM” value is -29%.
Turning to `O=C(Nc1cccnc1)c1cc(F)c(F)cc1Cl`, the “hERG current change (%, negative = inhibition) at 10uM” value came out at 19.7%.
As for `O=S(=O)(Cc1cc(-c2ccccc2Cl)no1)c1ccccc1`, the “hERG current change (%, negative = inhibition) at 10uM” value is given as -51%.
